According to PubChem BioAssay (Tox21):
A number with no mark means an inactive call. Inconclusive results are not listed. A call without a number means that no potency is given here. The source made the active and inactive calls. Unless noted, calls follow the shape of the dose curve; as a rule, active = well fitted curve in the direction sought with a large enough effect in the repeat runs; inconclusive = weak or mixed curves; inactive = no such curve, though single readings can be large; an effect the other way counts as inactive or inconclusive.

What was measured:
[1] = qHTS assay to identify small molecule agonists of the androgen receptor (AR) signaling pathway in the presence of an antagonist - cell viability counter screen (AID 1259379); also: nearly all actives have a fitted effect of over 25% in size; also: potency is read from the fitted curve at half-maximal effect
In short: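 Each compound was tested at 15 concentrations on MDA-kb2 cells in the presence of 3.0uM nilutamide. Viability was measured by CellTiter-Fluor fluorescence after a 16 hr incubation at 37C in a CO2-free atmosphere.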

[2] = qHTS assay to identify small molecule agonists of the estrogen receptor beta (ER-beta) signaling pathway - cell viability counter screen (AID 1259380); also: nearly all actives have a fitted effect of over 30% in size; also: potency is read from the fitted curve at half-maximal effect
In short: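 Compounds dissolved in DMSO were pin-transferred onto ER-beta-UAS-bla HEK293T cells that had settled 6 hr, and exposure ran 16 hr at 37C. Following the reporter read, CellTiter-Glo luminescence after 30 min at room temperature indicated cytotoxicity.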

[3] = target: Androgen receptor (Homo sapiens) (UniProt P10275); assay: qHTS assay to identify small molecule agonists of the androgen receptor (AR) signaling pathway in the presence of an antagonist (AID 1259381; calls by dose curve; also: nearly all actives have a fitted effect of over 15% in size)
In short: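 Plated MDA-kb2 cells (3,000/well) were pre-incubated 5hr, given nilutamide (3.0uM final) or buffer, then dosed with compounds in DMSO at 15 concentrations. Luciferase activity was quantified by luminescence after 16hr at 37C.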

[4] = qHTS assay to identify small molecule antagonists of the estrogen receptor beta (ER-beta) signaling pathway - cell viability counter screen (AID 1259382);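 also: HEK293T cells carrying ER-beta-UAS-bla reporter stimulated with estradiol; series mostly up to about 92 µM; nearly all actives have a fitted effect of over 55% in size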
In short: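 CellTiter-Glo ATP luminescence measured after the LiveBLAzer read in the same wells; ER-beta-UAS-bla HEK293T cells, 16 hr compound treatment with 1nM 17-beta-estradiol agonist at 37C, 5% CO2.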

[5] = target: Estrogen receptor (Homo sapiens) (UniProt P03372); assay: qHTS assay to identify small molecule agonists of the estrogen receptor alpha (ER-alpha) signaling pathway in the presence of an antagonist (AID 1259383; calls by dose curve; also: nearly all actives have a fitted effect of over 15% in size; also: potency is read from the fitted curve at half-maximal effect; as to activation: top concentration of the series differs between compounds)
In short: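 Luminescent ERE-luciferase reporter, VM7Luc4E2 cells (endogenous ER-alpha); 10.0nM ICI-182,780 final; 15-point compound titration; 22hr at 37C; ONE-Glo, 30min RT.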

[6] = target: Thyrotropin receptor (Homo sapiens) (UniProt P16473); assay: qHTS assay to identify small molecule antagonists of the thyroid stimulating hormone receptor (TSHR) signaling pathway (AID 1259385; calls by dose curve; also: nearly all actives have a fitted effect of over 20% in size; also: potency is read from the fitted curve at half-maximal effect)
In short: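 TSHR-HEK293 cells (800/well) plated 18 h, then compounds with Ro20-1724 and TSH at 1.5 ng/mL final, 30 min at room temperature. cAMP quantified by HTRF (cAMP-d2/anti-cAMP-cryptate, 1 h); 15 concentrations in triplicate.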

[7] = qHTS assay to identify small molecule agonists of the estrogen receptor alpha (ER-alpha) signaling pathway in the presence of an antagonist - cell viability counter screen (AID 1259386);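 also: cells exposed to compounds for 22 h at 37 °C before the viability read; nearly all actives have a fitted effect of over 30% in size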; also: potency is read from the fitted curve at half-maximal effect
In short: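 Using estrogen-depleted VM7Luc4E2 cells, the 15-concentration compound series was applied together with 10.0nM ICI-182,780 and incubated 22hr at 37C/5% CO2. Cell viability was then scored by CellTiter-Fluor.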

[8] = target: Progesterone receptor (Homo sapiens) (UniProt P06401); assay: qHTS assay to identify small molecule agonists of the progesterone receptor (PR) signaling pathway (AID 1346784; calls by dose curve; also: nearly all actives have a fitted effect of over 30% in size)
In short: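 Compounds were tested for PR agonism in HEK 293T cells bearing a beta-lactamase gene under UAS control. Treatment lasted 16 hr at 37C; signal came from fluorescence of a FRET substrate.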

[9] = qHTS assay to identify small molecule antagonists of the progesterone receptor (PR) signaling pathway - cell viability counter screen (AID 1346798); also: series mostly up to about 92 µM; nearly all actives have a fitted effect of over 50% in size
In short: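 Following a 4 hr attachment, PR-UAS-bla HEK293T cells in charcoal-stripped FBS medium were exposed to compounds with R5020 for 16 hr; CellTiter-Glo was added and luminescence read after 30 min at room temperature.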

[10] = qHTS assay to identify small molecule agonists of the progesterone receptor (PR) signaling pathway - cell viability counter screen (AID 1346799; calls by dose curve; also: nearly all actives have a fitted effect of over 45% in size)
In short: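 Here, 3,000 PR-UAS-bla HEK293T cells per well were treated with compounds for 16 hr after a 6 hr preincubation at 37C and 5% CO2; cell viability is the CellTiter-Glo luminescence signal.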

[11] = qHTS assay to identify small molecule antagonists of the TGF-beta/Smad signaling pathway - cell viability counter screen (AID 1346824); also: nearly all actives have a fitted effect of over 50% in size
In short: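 SBE-bla HEK 293T cells, incubated overnight, then compound plus 0.25 ng/mL TGF-beta1 (stock added) for 5 hr at 37 C. Viability was read in the same wells by CellTiter-Glo luminescence after 30 min at room temperature.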

[12] = qHTS assay to identify small molecule agonists of the TGF-beta/Smad signaling pathway - cell viability counter screen (AID 1346829); also: top concentration of the series differs between compounds; nearly all actives have a fitted effect of over 45% in size
In short: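 Same-well cytotoxicity: CellTiter-Glo added after the 2 hr room-temperature beta-lactamase substrate step, luminescence measured 30 min later; cells had 5 hr of compound at 37 C.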

[13] = qHTS assay to identify small molecule agonists of the TGF-beta/Smad signaling pathway (AID 1346859; active = well fitted activation curve with a large enough effect in the signal ratio in the repeat runs, not every such curve was filed as active; the % refers to the signal ratio; also: series mostly up to about 77 µM)
In short: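 Each well held 4,000 SBE-bla HEK 293T cells incubated overnight before compound addition; 5 hr later the cleavable FRET substrate went on for 2 hr at room temperature, and fluorescence was read at two emissions.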

[14] = target: Thyrotropin-releasing hormone receptor (Homo sapiens) (UniProt P34981); assay: qHTS assay to identify small molecule antagonists of the thyrotropin-releasing hormone receptor (TRHR) signaling pathway (AID 1346877; active = well fitted inhibition curve with a large enough effect in the repeat runs, not every such curve was filed as active; also: series mostly up to about 51 µM)
In short: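 Calcium signal in dye-loaded TRHR/HEK293 cells; compounds added 5 min before TRH (1 nM final); fluorescence monitored 3 min at 1 s steps.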

[15] = target: Thyrotropin-releasing hormone receptor (Homo sapiens) (UniProt P34981); assay: qHTS assay to identify small molecule agonists of the thyrotropin-releasing hormone receptor (TRHR) signaling pathway (AID 1346891; calls by dose curve; also: series mostly up to about 58 µM)
In short: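 Screening of agonists relied on calcium signalling in HEK293 cells expressing human TRHR: dye loading 2 h at 37 °C preceded compound addition and a 3-min fluorescence time course.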

[16] = Human pregnane X receptor (PXR) small molecule agonists, qHTS cell viability counter screen (AID 1346977); also: nearly all actives have a fitted effect of over 50% in size
In short: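 Tox21 qHTS format; PXR-Luc HepG2, 2,000/well, charcoal-stripped FBS 5%. Cpd exposure 24hr. Read: CellTiter-Fluor fluorescence, multiplexed with luciferase.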

[17] = Caspase-3/7 induction in HepG2 cells by small molecules, qHTS assay (AID 1346978); also: nearly all actives have a fitted effect of over 15% in size; also: potency is read from the fitted curve at half-maximal effect
In short: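 Wild-type HepG2 cells, 2,000/well, settled 5 hr at 37 C and 5% CO2, then compound-treated for 17 hr; caspase-3/7 activity read by luminescent Caspase-Glo 3/7 after 30 min at room temperature.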

[18] = Caspase-3/7 induction in CHO-K1 cells by small molecules, qHTS cell viability counter screen (AID 1346979); also: nearly all actives have a fitted effect of over 35% in size; also: potency is read from the fitted curve at half-maximal effect
In short: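 CellTiter-Fluor viability check, qHTS format: wild-type CHO-K1, 16hr compound treatment, 1hr reagent incubation, fluorescence read.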

[19] = qHTS assay to identify small molecule agonists or antagonists of the thyroid stimulating hormone receptor (TSHR) signaling pathway - wild type cell line counter screen (AID 1259384; calls by dose curve)
In short: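 Wild-type Hek293 cells, 800/well, 18 h at 37C, then compound with Ro20-1724 for 30 min RT. cAMP by HTRF (cAMP-d2/anti-cAMP cryptate), 1 h RT, fluorescence read. 15 concentrations, triplicates.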

[20] = target: Progesterone receptor (Homo sapiens) (UniProt P06401); assay: qHTS assay to identify small molecule antagonists of the progesterone receptor (PR) signaling pathway (AID 1346795; active = well fitted inhibition curve with a large enough effect in the signal ratio in the repeat runs, not every such curve was filed as active; the % refers to the signal ratio; also: potency is read from the fitted curve at half-maximal effect)
In short: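 In HEK293T cells bearing the PR-UAS-bla reporter, compound effects on promegestone-driven (1 nM) beta-lactamase expression are assessed after 16 hr using a fluorescent FRET substrate incubated 2 hr at room temperature.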

Chain of Progesterone receptor (Homo sapiens) (P06401 whole entry, looked up): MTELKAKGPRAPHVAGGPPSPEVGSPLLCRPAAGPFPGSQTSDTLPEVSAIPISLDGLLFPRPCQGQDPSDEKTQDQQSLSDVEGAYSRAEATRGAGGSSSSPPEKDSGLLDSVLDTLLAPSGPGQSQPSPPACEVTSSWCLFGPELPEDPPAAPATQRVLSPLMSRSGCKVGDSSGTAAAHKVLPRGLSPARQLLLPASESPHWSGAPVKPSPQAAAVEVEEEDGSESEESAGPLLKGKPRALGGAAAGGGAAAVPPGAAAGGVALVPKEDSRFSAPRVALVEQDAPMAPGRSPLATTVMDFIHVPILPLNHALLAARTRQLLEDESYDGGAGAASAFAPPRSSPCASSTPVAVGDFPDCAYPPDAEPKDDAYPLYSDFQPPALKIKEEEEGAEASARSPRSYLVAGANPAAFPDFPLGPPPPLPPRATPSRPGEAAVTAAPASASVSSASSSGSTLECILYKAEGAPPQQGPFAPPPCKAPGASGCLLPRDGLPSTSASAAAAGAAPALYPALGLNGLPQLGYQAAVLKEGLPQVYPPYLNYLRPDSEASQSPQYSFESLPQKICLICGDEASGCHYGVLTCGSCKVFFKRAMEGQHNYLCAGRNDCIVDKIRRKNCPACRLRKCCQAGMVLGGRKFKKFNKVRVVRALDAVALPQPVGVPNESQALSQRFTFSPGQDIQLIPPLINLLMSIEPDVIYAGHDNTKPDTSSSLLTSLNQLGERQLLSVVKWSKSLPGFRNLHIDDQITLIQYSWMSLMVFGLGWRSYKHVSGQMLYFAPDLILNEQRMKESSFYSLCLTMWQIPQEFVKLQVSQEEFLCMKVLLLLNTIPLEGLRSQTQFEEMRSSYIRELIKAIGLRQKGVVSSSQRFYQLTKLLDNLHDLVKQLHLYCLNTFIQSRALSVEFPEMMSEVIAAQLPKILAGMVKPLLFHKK
Chain of Thyrotropin-releasing hormone receptor (Homo sapiens) (P34981 whole entry, looked up): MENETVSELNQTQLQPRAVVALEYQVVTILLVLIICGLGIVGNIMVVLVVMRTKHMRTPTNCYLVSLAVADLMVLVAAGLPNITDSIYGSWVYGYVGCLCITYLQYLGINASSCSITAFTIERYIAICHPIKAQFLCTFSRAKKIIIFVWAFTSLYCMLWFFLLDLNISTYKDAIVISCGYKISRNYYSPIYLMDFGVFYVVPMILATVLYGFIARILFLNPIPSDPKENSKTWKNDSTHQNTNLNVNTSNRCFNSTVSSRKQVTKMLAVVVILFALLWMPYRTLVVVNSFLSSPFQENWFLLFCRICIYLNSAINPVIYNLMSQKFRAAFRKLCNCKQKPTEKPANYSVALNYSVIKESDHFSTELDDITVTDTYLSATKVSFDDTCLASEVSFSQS
Chain of Thyrotropin receptor (Homo sapiens) (P16473 whole entry, looked up): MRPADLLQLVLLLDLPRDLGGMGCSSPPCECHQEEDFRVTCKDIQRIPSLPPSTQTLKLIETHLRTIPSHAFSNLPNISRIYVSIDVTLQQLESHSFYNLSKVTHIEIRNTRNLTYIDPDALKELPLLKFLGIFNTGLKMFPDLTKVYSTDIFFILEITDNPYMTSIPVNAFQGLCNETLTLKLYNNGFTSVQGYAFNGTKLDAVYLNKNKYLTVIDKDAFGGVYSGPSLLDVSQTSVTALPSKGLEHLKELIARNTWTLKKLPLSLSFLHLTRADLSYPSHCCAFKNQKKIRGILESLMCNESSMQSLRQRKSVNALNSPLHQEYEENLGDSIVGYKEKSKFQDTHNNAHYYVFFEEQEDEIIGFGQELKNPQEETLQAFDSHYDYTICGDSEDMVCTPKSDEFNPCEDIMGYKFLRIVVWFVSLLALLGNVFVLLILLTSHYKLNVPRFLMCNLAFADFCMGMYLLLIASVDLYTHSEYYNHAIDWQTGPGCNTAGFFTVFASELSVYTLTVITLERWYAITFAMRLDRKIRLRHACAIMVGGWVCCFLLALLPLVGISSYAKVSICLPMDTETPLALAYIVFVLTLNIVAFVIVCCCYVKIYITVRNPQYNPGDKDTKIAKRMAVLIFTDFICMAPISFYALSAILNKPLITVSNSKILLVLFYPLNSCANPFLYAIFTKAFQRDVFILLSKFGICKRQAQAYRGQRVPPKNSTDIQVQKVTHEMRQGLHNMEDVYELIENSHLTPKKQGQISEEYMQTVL
Chain of Androgen receptor (Homo sapiens) (P10275 whole entry, looked up): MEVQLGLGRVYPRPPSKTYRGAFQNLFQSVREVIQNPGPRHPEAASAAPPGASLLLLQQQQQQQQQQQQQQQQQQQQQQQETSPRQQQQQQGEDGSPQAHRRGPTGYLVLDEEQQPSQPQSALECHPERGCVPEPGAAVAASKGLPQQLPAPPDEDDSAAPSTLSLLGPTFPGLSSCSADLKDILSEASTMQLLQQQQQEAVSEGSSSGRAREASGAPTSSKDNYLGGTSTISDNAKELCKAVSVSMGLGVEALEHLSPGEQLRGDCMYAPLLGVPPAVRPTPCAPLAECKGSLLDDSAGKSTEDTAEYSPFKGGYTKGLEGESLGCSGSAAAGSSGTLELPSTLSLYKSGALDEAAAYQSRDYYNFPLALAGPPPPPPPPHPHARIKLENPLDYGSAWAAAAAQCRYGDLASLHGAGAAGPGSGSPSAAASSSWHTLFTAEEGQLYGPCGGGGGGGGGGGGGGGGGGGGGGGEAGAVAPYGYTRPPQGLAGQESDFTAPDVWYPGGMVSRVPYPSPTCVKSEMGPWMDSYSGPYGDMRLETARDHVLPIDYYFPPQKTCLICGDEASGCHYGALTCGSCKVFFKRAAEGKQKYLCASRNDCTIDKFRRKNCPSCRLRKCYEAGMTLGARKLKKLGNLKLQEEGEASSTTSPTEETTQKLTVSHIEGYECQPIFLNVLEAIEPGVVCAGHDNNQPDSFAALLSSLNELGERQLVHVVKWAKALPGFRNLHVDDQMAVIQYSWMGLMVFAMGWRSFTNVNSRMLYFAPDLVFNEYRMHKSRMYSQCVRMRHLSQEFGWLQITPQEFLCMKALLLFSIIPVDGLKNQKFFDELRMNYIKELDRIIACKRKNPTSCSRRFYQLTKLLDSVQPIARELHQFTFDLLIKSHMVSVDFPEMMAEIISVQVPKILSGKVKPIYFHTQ
Chain of Estrogen receptor (Homo sapiens) (P03372 whole entry, looked up): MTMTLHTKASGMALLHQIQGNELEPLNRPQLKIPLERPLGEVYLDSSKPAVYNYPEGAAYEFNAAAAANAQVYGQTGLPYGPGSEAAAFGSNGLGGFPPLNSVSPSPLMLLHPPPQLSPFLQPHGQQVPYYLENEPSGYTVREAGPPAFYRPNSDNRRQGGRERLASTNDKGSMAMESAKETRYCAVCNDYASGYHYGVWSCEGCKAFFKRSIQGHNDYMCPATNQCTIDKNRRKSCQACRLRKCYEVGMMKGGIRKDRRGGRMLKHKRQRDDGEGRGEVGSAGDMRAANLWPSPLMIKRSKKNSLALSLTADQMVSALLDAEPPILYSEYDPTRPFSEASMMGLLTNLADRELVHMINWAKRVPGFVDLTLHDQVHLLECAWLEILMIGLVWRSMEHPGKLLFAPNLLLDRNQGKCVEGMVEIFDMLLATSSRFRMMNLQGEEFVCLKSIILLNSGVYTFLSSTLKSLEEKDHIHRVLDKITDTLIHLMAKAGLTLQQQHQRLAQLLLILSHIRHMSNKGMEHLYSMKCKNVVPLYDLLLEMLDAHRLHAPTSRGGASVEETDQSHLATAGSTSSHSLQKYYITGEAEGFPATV

Compound	Potency [1]	Potency [2]	Potency [3]	Potency [4]	Potency [5]	Potency [6]	Potency [7]	outcome [8]	Potency [9]	Potency [10]	Potency [11]	Potency [12]	outcome [13]	Potency [14]	Potency [15]	Potency [16]	Potency [17]	Potency [18]	Potency [19]	Potency [20]
CCc1cccc(C)c1N(C(=O)CS(=O)(=O)O)C(C)COC (configuration not stated)	inactive	inactive	inactive	inactive	inactive	inactive	inactive	inactive	inactive	inactive	inactive	inactive	inactive	inactive	inactive	inactive	inactive	inactive		
CC1=CC[C@@H](C(C)(C)O)CC1	inactive	inactive	inactive	inactive	inactive	inactive	inactive	inactive	inactive	inactive		inactive	inactive	inactive		inactive	inactive	inactive	inactive	
C=COCCCC	inactive	inactive	inactive	inactive	inactive	inactive	inactive	inactive	inactive	inactive	inactive	inactive	inactive			inactive	inactive	inactive	inactive	
Brc1cc(Br)cc(Br)c1	inactive	inactive	inactive	inactive	inactive	inactive	inactive	inactive	inactive		inactive	inactive	inactive	inactive	inactive	inactive		inactive		
O=C(Cl)c1ccc(Cl)cc1Cl	inactive	inactive	inactive	inactive	inactive		inactive	inactive	inactive	inactive	inactive		inactive	inactive		inactive	inactive			inactive
CCOC(=O)OC(=O)OCC	inactive	inactive	inactive	inactive	inactive	inactive	inactive	inactive	inactive	inactive	inactive			inactive		inactive	inactive	inactive	inactive	
NC(=O)C1CO1 (configuration not stated)	inactive	inactive			inactive	inactive	inactive	inactive	inactive	inactive	inactive		inactive	inactive	inactive	inactive	inactive	inactive	inactive	inactive
Cc1ccc2n[nH]nc2c1	inactive	inactive			inactive	inactive	inactive	inactive	inactive	inactive		inactive	inactive	inactive	inactive	inactive	inactive	inactive		
CCOC(=O)C1=NN(c2ccc(Cl)cc2Cl)C(C)(C(=O)OCC)C1 (configuration not stated)	inactive		inactive	inactive	inactive		inactive	inactive	inactive	inactive	inactive	inactive		inactive	inactive	inactive	inactive	inactive		27.3 µM (active)
COc1cc([C@@H]2c3cc4c(cc3[C@@H](O[C@@H]3O[C@@H]5CO[C@@H](C)O[C@H]5[C@H](O)[C@H]3O)[C@H]3COC(=O)[C@H]23)OCO4)cc(OC)c1O	inactive	inactive		inactive		inactive	inactive	inactive				inactive					53.9 µM (active)		inactive	24.1 µM (active)
CC(C)c1ccc2sc3ccccc3c(=O)c2c1	inactive				1.37 µM (active)	54.5 µM (active)	inactive	inactive	inactive	inactive	inactive	inactive				inactive	inactive	inactive	inactive	
COc1c(Br)cc(Br)c(C)c1Br	inactive	inactive		inactive			inactive	inactive	inactive	inactive		inactive		inactive	inactive	inactive	inactive	inactive		inactive
C=C(C)C1CCC(C)CC1O (configuration not stated)	inactive	inactive		inactive		inactive	inactive	inactive	inactive	inactive		inactive	inactive			inactive	inactive	inactive	inactive	
CCCCCCCCOC(=O)c1cc(O)c(O)c(O)c1	17.2 µM (active)	68.6 µM (active)			inactive	inactive	54.5 µM (active)											1.09 µM (active)	inactive	
C/C(=C\c1ccc(C(=O)O)cc1)c1ccc2c(c1)C(C)(C)CCC2(C)C	inactive				inactive	29.8 µM (active)	inactive	inactive	inactive	inactive	inactive	inactive	inactive			inactive	inactive	inactive	inactive	
ClC(c1ccccc1)(c1ccccc1)c1ccccc1	inactive	inactive					inactive	inactive	inactive	inactive	inactive	inactive	inactive	inactive	inactive	inactive	inactive	inactive		
CCCCCc1ccc(O)cc1	inactive		inactive		inactive	inactive	inactive	inactive	inactive	inactive	inactive	inactive	inactive			inactive				
Clc1nc(C(Cl)(Cl)Cl)c(Cl)c(Cl)c1Cl	21.7 µM (active)	8.63 µM (active)			inactive		inactive	inactive		inactive	inactive		inactive	inactive	inactive			30.6 µM (active)	inactive	
